An excerpt weighted towards active compounds, which were near 10% of everything screened.
ALDH1A1 block = qHTS Assay for Inhibitors of Aldehyde Dehydrogenase 1 (ALDH1A1) | Aldehyde dehydrogenase 1A1 (Homo sapiens), P00352 | Purified ALDH1A1, NADH fluorescence, propionaldehyde substrate | Potency, µM (titrated, usually from 75.3 µM), without a hit: at the top dose activity, negative = inhibition, most hits filed as inhibitors | 220,000 compounds, 7.3% hits | AID 1030, 2008; active means well fitted inhibition curve with a large enough effect, not every such curve was filed as active; inconclusive means small, poorly fitted or top-dose-only effect, or another doubt; inactive means no such curve, though single readings can be large or run the other way;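 further: potency means the concentration at half of the fitted maximal effect; plate controls were no enzyme wells and a reference inhibitor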
Target sequence (P00352 whole entry, looked up): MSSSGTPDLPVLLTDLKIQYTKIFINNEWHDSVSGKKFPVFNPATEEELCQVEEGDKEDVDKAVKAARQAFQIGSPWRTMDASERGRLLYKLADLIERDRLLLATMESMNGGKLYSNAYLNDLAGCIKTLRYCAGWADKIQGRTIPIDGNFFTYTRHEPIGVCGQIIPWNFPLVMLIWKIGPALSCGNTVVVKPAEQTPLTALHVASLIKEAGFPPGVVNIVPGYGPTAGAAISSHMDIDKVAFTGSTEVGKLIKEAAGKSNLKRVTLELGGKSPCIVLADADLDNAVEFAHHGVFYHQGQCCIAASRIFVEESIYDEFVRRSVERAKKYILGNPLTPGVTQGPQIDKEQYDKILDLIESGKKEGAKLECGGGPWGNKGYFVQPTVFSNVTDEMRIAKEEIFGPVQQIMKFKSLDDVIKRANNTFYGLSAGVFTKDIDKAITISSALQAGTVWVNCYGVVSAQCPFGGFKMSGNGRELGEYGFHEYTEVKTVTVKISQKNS
PNC inhibitor = High Content Assay for Compounds that inhibit the Assembly of the Perinucleolar Compartment; 140,000 compounds, 3.1% hits; activity change (PNC), negative = inhibition, % at 10 µM; PC3M PTB-GFP, PNC prevalence imaging, 16 h; stronger effect = lower value; AID 2417, 2010;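 active means readout at or below -70, meaning at least 70% loss of cells showing the perinucleolar compartment, a nuclear body marking cancer cells; inconclusive means readout between -30 and a set limit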;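 further: plate controls were DMSO wells for no effect and camptothecin positive control wells for full effect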
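PC3M cells stably expressing PTB-GFP, 750–1000 cells/well, treated 16 h at 37 °C with compound (23 nl of library stock), in duplicate. After paraformaldehyde fixation and Hoechst stain, imaged at 20x; PNC prevalence scored by image analysis.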
aGal spleen mod = qHTS Assay for Inhibitors and Activators of Human alpha-Galactosidase From Spleen Homogenate. Alpha-galactosidase A (Homo sapiens), P06280. human spleen homogenate, 4MU-alpha-Gal fluorescence, 40 min. Potency, µM (top dose mostly 80 µM), inactives show top-dose activity change, negative = inhibition, actives largely listed as inhibitors. 240,000 compounds, 0.008% hits. AID 2107, 2009;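 further: potency means the concentration at half of the fitted maximal effect; 0% = enzyme with vehicle and -100% = no enzyme basal signal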
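Inhibition or activation of alpha-galactosidase in human spleen homogenate is scored by 4-MU fluorescence after 40 min at 37C, pH 5.0, with 1 mM substrate. AC50s come from concentration-response fitted to the Hill equation.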
HPGD block = qHTS Assay for Inhibitors of HPGD (15-Hydroxyprostaglandin Dehydrogenase). purified HPGD, NADH fluorescence kinetic, PGE2 substrate. Potency, µM, without a hit: at the highest dose activity change, negative = inhibition, most hits filed as inhibitors. 150,000 compounds, 4.3% hits. AID 894, 2007; active means well fitted inhibition curve with a large enough effect, not every such curve was filed as active; inconclusive means small, poorly fitted or top-dose-only effect, or another doubt; inactive means no such curve, though single readings can be large or run the other way; further: potency means the concentration at half of the fitted maximal effect
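NADH formation kinetics: reaction with 30 uM PGE2 and 1 mM NAD+ (final), 20 nM enzyme, Tris-HCl pH 8 with Tween 20, after 15 min compound preincubation at room temperature. Fluorescence change, last versus first of five reads.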
GLA inh pH 4.5 = qHTS Assay for Inhibitors of Human alpha-Galactosidase at pH 4.5; Alpha-galactosidase A (Homo sapiens), P06280; purified enzyme, 4-MU-alpha-Gal fluorescence, pH 4.5; 230,000 tested, under 10 active; AID 1467, 2008; activity change, negative = inhibition, % at 105 µM;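 further: 0% = full activity with enzyme and -100% = basal without enzyme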
ALOX12 inhib = qHTS Assay for Inhibitors of 12-hLO (12-human lipoxygenase); Polyunsaturated fatty acid lipoxygenase ALOX12 (Homo sapiens), P18054; purified 12-hLO, xylenol orange hydroperoxide absorbance; Potency, µM (highest dose often 57.1 µM), for inactives: at the top dose activity change, negative = inhibition, most hits filed as inhibitors; 150,000 compounds, 0.12% hits; further: potency means the concentration at half of the fitted maximal effect; nearly all actives have a fitted effect of over 55% in size
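Hydroperoxide output read as Fe(III)-xylenol orange absorbance, 573-to-405 nm ratio, after 30 min reaction with 40 uM arachidonic acid. Enzyme: 150 nM purified human 12hLO, 15 min compound preincubation; 25 mM Hepes pH 7.0, room temperature.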
* marks the source's active call; other numbers are inactive results; ? = inconclusive; · = no result given; [ ] = dose if it differs, or a comment. Unless noted, the call rests on the fitted dose curve; in most records, active means well fitted curve in the direction sought with a large enough effect; inconclusive means small, poorly fitted or top-dose-only effect, or another doubt; inactive means no such curve, though single readings can be large; an effect the other way counts as inactive or inconclusive. Unless noted, on the % scale 0 is the no-effect control and ±100 the full control effect.

SMILES	ALDH1A1 block	PNC inhibitor	aGal spleen mod	HPGD block	GLA inh pH 4.5	ALOX12 inhib
Cc1ccc(-n2nnnc2CCl)cc1	22µM*	·	5%	·	13	·
COc1cc(/C=N/NC(=O)CCN2CCN(c3ccccc3)CC2)cc(OC)c1OC	-11%	-86*	5%	-12%	4	-3%
Cc1cccc2sc(NC(=O)c3ccc(NS(=O)(=O)c4cccs4)cc3)nc12	?	-84*	-6%	?	-8	-3%
CCNCc1ccccc1OCc1ccccc1	3%	·	-3%	·	1	·
O=C(CCCSc1nnnn1-c1ccccc1)c1ccc(F)cc1	1.3µM*	-22	-13%	-16%	-11	-3%
CCOC(=O)c1ccc(NC(=O)Cn2ncc(Cl)c(Cl)c2=O)cc1	28µM*	15	1%	-10%	-1	-1%
COc1ccc2c(c1)O[C@H](c1ccc3c(c1)OCO3)[C@@H](OC(=O)Nc1ccc(C)c(Br)c1)C2=O	-4%	·	8%	3%	-3	·
COc1cccc(NC=C2C(=O)OC(C)(C)OC2=O)c1	10µM*	-17	-20%	-8%	8	3%
CC(=O)Oc1ccc(C(=O)[C@H]2[C@H]3C(=O)N(c4ccc(C)cc4)C(=O)[C@H]3[C@@H]3C=CC=NN32)cc1	20µM*	-10	-6%	?	-1	-11%
O=C(COC(=O)c1ccccc1NC(=O)c1ccco1)NC1CCS(=O)(=O)C1 (stereo not given)	-1%	·	-1%	·	0	·
O=C(Nc1ccc2nn(-c3ccccc3)nc2c1)c1ccco1	1%	-100*	18%	?	-7	8%
COc1ccc(C=O)c(OC)c1	?	·	2%	·	·	·
COc1ccc(CCN2C(=O)CS/C2=N\NC(=O)c2ccc(C(C)(C)C)cc2)cc1OC	-12%	8	-4%	1%	4	0%
Cc1nc([N+](=O)[O-])cn1CC(O)c1ccc(-c2ccccc2)cc1 (stereo not given)	·	·	2%	·	-11	·
Cc1ccc(CC(=O)NCC(C)C)cc1	-5%	?	0%	18µM*	-7	7%
CC(=O)n1cc([C@H]2C=C(C(=O)N3CCN(Cc4ccccc4)CC3)O[C@@H](OCCCCO)C2)c2ccccc21	28µM*	·	-2%	·	-4	·
CCOC(=O)c1c(-c2ccc(C)o2)csc1NC(=O)CSc1nnnn1-c1ccccc1	1.6µM*	6	5%	11µM*	2	?
CCOc1ncccc1C(=O)OCC(=O)c1ccc(Cl)s1	?	-12	-4%	20µM*	4	-9%
Cc1ccc(N(Cc2ccco2)C(=O)c2cccc(S(=O)(=O)N(C)C)c2)cc1	25µM*	32	-1%	3%	-4	-2%
O=C(CCn1nnc2ccccc21)N/N=C\Cc1ccccc1	7%	·	-10%	·	-10	·
O=C(CCS(=O)(=O)c1cccc2nonc12)NCc1ccc(Cl)cc1	8.9µM*	·	-2%	·	-8	·
CC(OC(=O)Cc1n[nH]c(=O)c2ccccc12)C(=O)Nc1cccc([N+](=O)[O-])c1 (stereo not given)	4%	·	-7%	·	8	·
N[C@@H](CO)C(=O)NNCc1ccc(O)c(O)c1O	?	·	-11%[29.1 µM]	-2%	7	6%[25.6 µM]
O=S(=O)(CCN1C=CC(C(F)(F)F)=NCC1)c1ccc(Cl)cc1Cl	13µM*	·	4%	·	-5	·
N#Cc1ccc(CS(=O)(=O)c2nnnn2C2CCCCC2)cc1	3%	·	-5%	-2%	-4	·
SMILES	ALDH1A1 block	PNC inhibitor	aGal spleen mod	HPGD block	GLA inh pH 4.5	ALOX12 inhib
Cc1ccccc1Cn1c(CN2CCc3ccccc3C2)nc2c1c(=O)n(C)c(=O)n2C	32µM*	-10	1%	-1%	-6	-3%
O=C(CSc1nnc(CNC(=O)c2ccccc2F)o1)Nc1ccc2c(c1)OCCO2	10µM*	9	0%	-9%	-1	2%
N#Cc1c(NC(=O)C2CC=CCC2C(=O)O)sc2c1CCCCCC2 (stereo not given)	?	?	1%	18µM*	4	-4%
COc1ccc(NC(=O)c2ccc3c(=O)n(Cc4ccco4)c(=S)[nH]c3c2)c(OC)c1	0.89µM*	-4	8%	-8%	7	-1%
Cc1cc(Nc2ccc(Cl)cc2)n(-c2ccccc2)n1	-9%	-14	14%	7.9µM*	-1	-14%
Cc1ccc(Nc2nnc(-c3ccc4c(c3)OCO4)o2)c(C)c1	19µM*	·	0%	?	-7	-13%[11.4 µM]
CCOc1cc(/C=C/C(=O)O)ccc1OCc1ccccc1	1%	·	-6%	·	-10	·
CC(C(=O)NCCN1C(=O)S/C(=C\c2cccnc2)C1=O)N1C(=O)c2ccccc2C1=O (stereo not given)	1%	-105*	2%	-6%	-8	-2%
O=C(NCCOC(=O)C1COc2ccccc2O1)C1COc2ccccc2O1 (stereo not given)	-3%	-17	-5%	-6%	2	-1%
S=c1[nH]nc(-c2ccccc2Cl)n1Cc1ccccc1	?	·	-6%	·	1	·
COCC1CCCN(C(=O)c2ccc(OC3CCN(Cc4ccccn4)CC3)cc2)C1 (stereo not given)	-1%	·	-5%	·	7	·
CCc1ccc(NS(=O)(=O)c2ccc3[nH]cc(C(=O)N4CCc5ccccc54)c(=O)c3c2)cc1	14µM*	?	-10%	-24%	-3	-4%
COC(=O)C(NNc1ccccc1)(NC(=O)c1ccc(F)cc1)C(F)(F)F (stereo not given)	?	-4	13%	-14%	1	-18%
COC(=O)CCC(=O)NC(=S)Nc1ccc(S(=O)(=O)Nc2cc(OC)nc(OC)n2)cc1	-18%	18	0%	-1%	-16	-5%
O=C(c1cc(C(F)(F)F)cc(C(F)(F)F)c1)N1CCC2(CCCN(c3ccncc3)C2)CC1	16%	·	6%	-16%	·	3%
Cc1ccc(N(C(=O)c2cnccn2)C(C(=O)NC2CCCCC2)c2ccc(O)cc2)cc1 (stereo not given)	-2%	·	-1%	·	3	·
O=C(NCc1ccccc1)C1=C[C@@H](c2ccccc2)C[C@@H](OCc2ccc(CO)cc2)O1	32µM*	·	-4%	·	-18	·
COc1cccc(CNc2ccccc2O)c1OCc1ccccc1F	14µM*	·	7%	·	-12	·
CC1CCCC2(C1)NC(=S)N(c1ccccc1)N2 (stereo not given)	?	?	3%	-6%	1	?
O=C(Nc1cccc(F)c1)N1CC2(CCN(C(=O)c3ccncc3)CC2)C1	-9%	·	-4%	-22%	·	7%
CC(=O)NS(=O)(=O)c1ccc(NC(=O)/C=C/c2ccc(C)o2)cc1	13µM*	·	-13%	·	7	·
NCC(O)C1CCCCCCC1 (stereo not given)	-11%	·	11%	-14%	-1	·
